ALDH1A1 inh = blocks purified human ALDH1A1 activity; P00352; Purified ALDH1A1, NADH fluorescence, propionaldehyde substrate; Potency, µM (titrated, usually from 75.3 µM), actives largely listed as inhibitors; hit rate 7.3% among 220,000
HPGD block = blocks human HPGD enzyme activity. P15428. hit rate 4.3% among 150,000. purified HPGD, NADH fluorescence kinetic, PGE2 substrate. Potency, µM, hits mostly inhibitors
Target sequence (P15428 whole entry, looked up): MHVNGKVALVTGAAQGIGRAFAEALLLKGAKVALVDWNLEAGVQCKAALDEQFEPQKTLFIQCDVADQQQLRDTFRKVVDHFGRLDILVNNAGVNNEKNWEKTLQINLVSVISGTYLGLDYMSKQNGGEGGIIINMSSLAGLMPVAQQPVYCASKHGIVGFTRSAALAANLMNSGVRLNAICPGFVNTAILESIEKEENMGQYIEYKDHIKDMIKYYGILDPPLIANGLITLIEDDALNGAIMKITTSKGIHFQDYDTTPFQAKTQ
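20 nM HPGD preincubated 15 min at room temperature with compound in 50 mM Tris-HCl pH 8, 0.01% Tween 20. Started with 1 mM NAD+ and 30 uM prostaglandin E2; NADH fluorescence (360/450 nm) read 5 times over 30-s intervals, last minus first.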
GoLoco inh red = inhibitors of human Gai1-RGS12 GoLoco interaction (red fluorophore); Gai1:RGS12 GoLoco peptide FP, rhodamine, 10 min; Potency, µM (doses to about 61.6 µM), hits mostly inhibitors; hit rate 0.44% among 230,000; AID 880; active = well fitted inhibition curve with a large enough effect, not every such curve was filed as active; inactive = no such curve, though single readings can be large or run the other way; also: nearly all actives have a fitted effect of over 30% in size
HTT aggregate = inhibitors of mutant huntingtin aggregate formation in PC12 cells; PC12 HttQ103-GFP aggregates, Acumen cytometry, 40 h; Potency, µM (doses to about 46.1 µM), most hits filed as inhibitors; hit rate 1.1% among 220,000; AID 1688; active = well fitted curve in the direction sought with a large enough effect; inconclusive = small, poorly fitted or top-dose-only effect, or another doubt; inactive = no such curve, though single readings can be large; an effect the other way counts as inactive or inconclusive; also: nearly all actives have a fitted effect of over 60% in size
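Read-out: GFP aggregate count by laser scanning cytometer (488 nm excitation, 500-530 nm emission, 1–25 µm objects >6 SD above background). Cells: PC12, inducible HTTex1-Q103-GFP, 100 nM tebufenozide; compounds titrated.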
PNC assembly inh = blocks assembly of the perinucleolar compartment; PC3M PTB-GFP, PNC prevalence imaging, 16 h; active compounds read low; activity change (PNC), negative = inhibition, % at 10 µM; hit rate 3.1% among 140,000;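 active = readout at or below -70, meaning at least 70% loss of cells showing the perinucleolar compartment, a nuclear body marking cancer cells; inconclusive = readout between -30 and a set limit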
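PC3M cells stably expressing PTB-GFP, 750–1000 cells/well, treated 16 h at 37 °C with compound (23 nl of library stock), in duplicate. After paraformaldehyde fixation and Hoechst stain, imaged at 20x; PNC prevalence scored by image analysis.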
HTT ATP protect = cytoprotection in Huntington HTT-Q103 PC12 cell model; PC12 HTT-Q103 induced, cytoprotection, ATP luminescence, 40 h; Potency, µM (series often up to 56.4 µM), hits mostly activators; hit rate 0.14% among 230,000; active = well fitted curve in the direction sought with a large enough effect; inconclusive = small, poorly fitted or top-dose-only effect, or another doubt; inactive = no such curve, though single readings can be large; an effect the other way counts as inactive or inconclusive; also: nearly all actives have a fitted effect of over 45% in size
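Compounds added alongside 100 nM tebufenozide, which induces toxic Q103 huntingtin exon 1-GFP in stable PC12 cells; surviving cells quantified by luminescent ATP measurement. Medium: phenol red-free DMEM, 5% equine and 5% calf serum.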
Numbers stand for hits; 0 = inactive; ? = inconclusive; - = not tested or not shown; [ ] = remark or other dose. Hits are enriched below; roughly 11% of the tested compounds scored in any of these assays. Unless noted, calls follow the shape of the dose curve; as a rule, active = well fitted inhibition curve with a large enough effect (not every such curve was filed as active); inconclusive = small, poorly fitted or top-dose-only effect, or another doubt; inactive = no such curve, though single readings can be large or run the other way.

SMILES	ALDH1A1 inh	HPGD block	GoLoco inh red	HTT aggregate	PNC assembly inh	HTT ATP protect
Cc1ccc(C)c(NC(=S)NC(NC(=O)OCc2ccccc2)C(Cl)(Cl)Cl)c1 (stereo not given)	0	0	0	0	0	0[10 µM]
Cc1cc(C(=O)CSc2nc3ccccc3c(=O)[nH]2)c(C)n1C	0	22µM	0	0	?	0
COc1c(Cl)cc(C(=O)NN)cc1Cl	2.2µM	-	0	0	-	0
CNc1nc(SCc2ccc(C)cc2)nc2c1CCCC2	6.3µM	?	0	?	0	0
COc1ccc(NC(=S)NC(=O)/C=C/c2ccco2)cc1	7.1µM	-	0	0	-	0
COc1ccccc1COCC(O)CN(Cc1ccco1)Cc1ccccc1O (stereo not given)	0	0	0	?	-116.4	0[10 µM]
COCCCN1C(=O)/C(=C/c2ccc(CNS(=O)(=O)c3ccccc3)o2)C(C(=O)OC)=C1C	35µM	-	0	0[9.22 µM]	-	0
O=C(c1ccccc1)c1cc([N+](=O)[O-])ccc1N1CCCC1	0	0	0	?	?	-
Cc1ccc(C(C(=O)NC2CCCC2)N(C(=O)Cc2cccs2)c2ccc(C)c(C)c2)o1 (stereo not given)	0	0	0	20µM	?	0[10 µM]
CC1CCCN(C(=O)C2CCN(CCCc3ccccc3)CC2)C1 (stereo not given)	0	0	0	0	0	0
C/C(N)=C(/C#N)C(=O)CSc1nc2scc(-c3ccc(F)cc3)c2c(=O)n1C	16µM	-	0	0	-	0
CCCCCCCCc1nc(SC(C)C(=O)O)n[nH]1 (stereo not given)	0	-	0	0	-	0
Cc1nn(C)c(C)c1NC(=O)CSc1nc(C2CC2)nc2c1cnn2-c1ccccc1	0	0	0	0	0	0
CCCCN1CCc2c([nH]c3ccc(C)cc23)C1=O	?	?	0	0	-100	0
CC(=O)c1ccc(-c2cccc([C@H]3[C@@H]4C=CC[C@@H](C)[C@@H]4C(=O)N3Cc3ccccc3)c2)cc1	0	0	0	-	-	-
COc1ccc(C(=O)NC(=S)Nc2ccc3c(c2)Cc2ccccc2-3)cc1	10µM	0	0	0	?	0
C#CCCCO/N=C1/C[C@@H](O)[C@@H](O)[C@@H]2[C@H]3C(=O)N(c4ccc(F)cc4F)C(=O)[C@@H]3CC[C@@H]12	0[13.5 µM]	-	-	-	-	0[10 µM]
COc1cc(C(=O)O)c2ccccc2n1	0	-	0	0[9.22 µM]	-	0[10 µM]
COc1cc2c(=O)n(Cc3ccco3)c(=O)n(CC(=O)c3ccc(Br)cc3)c2cc1OC	0.4µM	0	0	0	0	0[10 µM]
O=C(Cc1ccc(Cl)cc1)Nc1ccc2c(c1)C(=O)NC2=O	0	-	0	0[9.22 µM]	-	0[10 µM]
COCc1c(C(=O)NC2CCCCCC2)oc2ccccc12	11.2µM	-	0	?	-	0
COc1cccc(NC(=O)N2CCN(c3ccc(C(F)(F)F)cn3)CC2)c1	0	0	0	?	0	0
CC(C)C(C)NC(=O)CSc1nc2scc(-c3ccco3)c2c(=O)n1-c1ccccc1 (stereo not given)	7.94µM	?	0	0	0	0
COc1ccc(CN(C)C(=O)COC(=O)c2ccc3c(c2)OCO3)cc1OC	0	0	0	0	?	0[10 µM]
CCCN(CCC)CCCNC(=S)Nc1ccc2nc3n(c(=O)c2c1)CCCCC3	0	0	0	0	0	0[10 µM]
SMILES	ALDH1A1 inh	HPGD block	GoLoco inh red	HTT aggregate	PNC assembly inh	HTT ATP protect
CCCCCCN(C(=O)CCCCCN1C(=O)NC(C2CCCCC2)C(C(=O)OCc2ccccc2)=C1C)C(C(=O)NCCCC)c1ccc(OCC(=O)OC)c(C(=O)OC)c1 (stereo not given)	28µM	0	0	-	-	0
O=C(NNC(=S)Nc1cccc(C(F)(F)F)c1)c1ccccc1Cl	8.9µM	0	0	?	0	0[10 µM]
Nn1c(Cc2cccc3ccccc23)nnc1SCc1ccccc1	0	13µM	0	0	0	0[10 µM]
O=C(Cn1c(=O)[nH]c2ccsc2c1=O)NC1CCCCCC1	0	0	0	0	-100.0	?
O=C(c1cccc([N+](=O)[O-])c1)N1CCCC(C(=O)N2CCCCC2)C1 (stereo not given)	-	-	0	0[9.22 µM]	-	0[10 µM]
c1csc(-c2nnsc2-c2nc3ccccc3[nH]2)c1	10µM	?	0	0	?	0
O=C(N=Nc1c(O)n(Cc2ccccc2)c2ccccc12)c1ccncc1	-	-	0	0[9.22 µM]	-	0[10 µM]
COCOc1c2c(c(OCOC)c3c(OCOC)cccc13)/C(=N/N[S+](=O)([O-])c1ccc(C)cc1)C1=C2CCCC1	0	0	0	-	-	0

Screening results deposited in PubChem by National Center for Advancing Translational Sciences (NCATS).
